# Several values for one entry are separate records, joined by “and”; a condition that tells them apart may be missing. Equal values may be shown once. About 3,800 (1.1%) of roughly 360,000 compounds were called active.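 The calls were made as follows: active = compounds causing at least 50% loss of cell viability in the single-dose screen, relative to plate controls; inactive = the rest.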 Shown is part of a subset that was picked to be rich in actives.
# Assay: TRAIL-exposed caspase-8 expressing cell killing – NB7+C8 cells, ATPlite luminescence, TRAIL sensitizer project, primary screen (AID 624354)
# Settings: at 10 µM, active compounds read high
row,SMILES,"inhibition (viability loss, TRAIL sensitization)"
1,CNC(=O)O/N=C(\N)Cc1csc2ccc(Cl)cc12,70.7% (active)
2,O=Cc1cn(Cc2ccc(F)cc2Cl)c2ccccc12,17.7% (inactive)
3,COc1ccccc1CN1CCN(C(=O)Cc2ccccc2)CC1,-10.1% (inactive)
4,Nc1ccc(Cc2ccc(N)c(Cl)c2)cc1Cl,2.29% (inactive)
5,CCC(=O)CC(c1ccc([N+](=O)[O-])cc1)c1c(O)c2ccccc2oc1=O (stereo not given),4.29% (inactive)
6,C[C@]12CC[C@H](O)C[C@H]1CC[C@@H]1C2CC[C@]2(C)[C@@H](C3=CC(=O)OC3)[C@@H](O)C[C@]12O (stereo not given in full),48.7% (inactive)
7,CC(C)Nc1nc(Cl)nc(NC(C)C)n1,-4.77% (inactive)
8,C/C(=N/O)c1ccc2ccc3ccccc3c2c1,0.44% (inactive)
9,CC1CNCCN1c1ccc(Cl)cc1 (stereo not given),-10.4% (inactive)
10,C=C(C)C1(CCCC)C(=O)NC(=S)NC1=O,6.23% (inactive)
11,CCCCCCCCCCCCn1ccc(=N)cc1,62.5% (active)
12,CCOC(=O)[C@]12Cc3cc(OC)ccc3[C@H]1N(C(C)C)C(=O)c1ccccc12,39.4% (inactive)
13,CN1CCc2cc3c(cc2[C@H]1[C@@H]1OC(=O)c2c1ccc1c2OCO1)OCO3,-20.1% (inactive)
14,COc1cccc(-c2nc3ccc(N4CCN(C)CC4)cc3[nH]2)c1,86.3% (active)
15,OC(Cn1c2ccccc2c2ccccc21)C[n+]1ccccc1 (stereo not given),-9.29% (inactive)
16,CCC/C(=N\O)c1c[nH]c2ccccc12,-8.01% (inactive)
17,CCN1CCN(Cc2cc(OC)c3c(c2)OCO3)CC1,3.55% (inactive)
18,CCOc1ccc(-c2cc(C)[n+](CCN(CC)CC)c(-c3ccc(OCC)cc3)c2)cc1,64.8% (active)

row,SMILES,"inhibition (viability loss, TRAIL sensitization)"
1,CN1C2C=C(N(C(=O)c3ccc(Cl)cc3)c3ccccc3)CC1CC2 (stereo not given),-8.37% (inactive)
2,Cc1ncoc1C(=O)NCC1=C(c2cccc3ccccc23)C[C@@H]2CC[C@H]1N2Cc1ccco1,14.8% (inactive)
3,COc1ccccc1N1CCN(C(CNC(=O)Oc2ccccc2)c2cccnc2)CC1 (stereo not given),-5.13% (inactive)
4,O=c1[nH]c(CN2CC=C(c3ccccc3)CC2)nc2scc(-c3cccs3)c12,-10.4% (inactive)
5,CN(C)C(=O)Oc1cc(OC(=O)N(C)C)cc(C(O)CNC(C)(C)C)c1 (stereo not given),-5.27% (inactive) and 5.89% (inactive)
6,O=C(O)C1CSC(c2cccnc2)N1 (stereo not given),-7.34% (inactive)
7,COc1ccc(-n2c(O)c(C(C)=Nc3ccc4c(c3)CCC4)c(=O)[nH]c2=O)cc1,7.82% (inactive)
8,CNC(=O)O/N=C(\N)Cc1csc2ccccc12,-3.67% (inactive)
9,Cc1ccc(Cn2c(C)c3cnn(CC(=O)N4CCC5(CC4)OCCO5)c(=O)c3c2C)cc1,2.81% (inactive)
10,CCC(=O)c1ccc(OCC(=O)N2CCN(CC(=O)Nc3ccc(C)cc3)CC2)cc1,1.16% (inactive)
11,CCC1(CC(C)c2ccccc2)C(=O)NC(=O)NC1=O (stereo not given),-15.1% (inactive)
12,CCOC(=O)[C@]12Cc3ccccc3[C@H]1N(C1CCCCC1)C(=O)c1cc(OC)ccc12,79.1% (active)
13,CC(=O)OC1C2(CC3N4C(=O)C5(CO)SSC4(CC31O)C(=O)N5C)OC(C)C(C)(C)C2=O (stereo not given),84.2% (active)
14,COC1C(O)C(C)OC(OC2CCC3(C=O)C(CCC4C3CCC3(C)C(C5=CC(=O)OC5)CCC43O)C2)C1O (stereo not given),74.4% (active)
15,C=Cn1ccnc1P(=S)(c1cc(N(CC)CC)ns1)c1nccn1C=C,-19.8% (inactive)
16,Cc1cc2ccccn2c1C(C[N+](=O)[O-])c1c(F)cccc1Cl (stereo not given),-0.261% (inactive)
17,C=CCN1C(=O)NC(=O)/C(=C/c2ccc(OCC(=O)Nc3ccc(C)cc3)cc2)C1=O,6.1% (inactive)

# Reference: PubChem BioAssay AID624354 (Sanford-Burnham Center for Chemical Genomics, 2012)
